Data from PubChem BioAssay (NCATS).
Results filed as inconclusive are left out. Calls of active or inactive are those of the source. Unless noted, calls follow the shape of the dose curve; as a rule, active = well fitted curve in the direction sought with a large enough effect; inconclusive = small, poorly fitted or top-dose-only effect, or another doubt; inactive = no such curve, though single readings can be large; an effect the other way counts as inactive or inconclusive.

Experiments:
[1] = AP1 Signaling Pathway (AID 357; active = well fitted curve in either direction with a large enough effect, not every such curve was filed as active;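 also: ME-180 reporter cells stimulated with EGF at its EC50 level; % is scaled to controls: 0 for no effect and ±100 for the full control effect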); settings: ME-180 AP-1-bla reporter, EGF-induced, beta-lactamase ratio, 5 h; at 7.69 µM (top of the series) unless noted
In short: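 A ratiometric CCF4 readout (405 nm excitation; 460 and 530 nm emission) quantified AP-1-driven beta-lactamase in ME-180 cells after 5 h with compound and EC50 EGF; AC50 values were derived for activators and inhibitors.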

[2] = molecular target: Cytochrome P450 1A2 (Homo sapiens) (UniProt P05177); assay: p450-cyp1a2 (AID 410; calls by dose curve; also: potency is read from the fitted curve at half-maximal effect)
Chain of Cytochrome P450 1A2 (Homo sapiens) (P05177 whole entry, looked up): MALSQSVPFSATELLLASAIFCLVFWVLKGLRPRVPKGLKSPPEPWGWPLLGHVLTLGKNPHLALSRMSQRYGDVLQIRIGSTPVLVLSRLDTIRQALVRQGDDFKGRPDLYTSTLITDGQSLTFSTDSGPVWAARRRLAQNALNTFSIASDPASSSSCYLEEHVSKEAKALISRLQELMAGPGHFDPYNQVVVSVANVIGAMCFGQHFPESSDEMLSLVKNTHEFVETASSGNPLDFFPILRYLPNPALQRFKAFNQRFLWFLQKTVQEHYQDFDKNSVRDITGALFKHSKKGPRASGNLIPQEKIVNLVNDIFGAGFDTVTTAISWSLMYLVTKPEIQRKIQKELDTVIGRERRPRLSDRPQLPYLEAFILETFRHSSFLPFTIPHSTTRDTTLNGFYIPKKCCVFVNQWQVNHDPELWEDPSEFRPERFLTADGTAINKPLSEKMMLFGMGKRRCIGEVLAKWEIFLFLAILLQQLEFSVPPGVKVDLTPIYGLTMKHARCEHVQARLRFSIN
In short: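 Human CYP1A2 (20nM) demethylated Luciferin-ME at its Km (100uM) in 100mM KPO4. After 10 min compound preincubation, NADPH regeneration ran the reaction 60 min at room temperature. Luciferin was read by luminescence, normalized to 57 uM furafylline.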

[3] = NFAT Signaling Pathway (AID 444; active = well fitted curve in either direction with a large enough effect, not every such curve was filed as active;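 also: carbachol stimulus at about its EC50 of 1 µM final; % is scaled to controls: 0 for no effect and ±100 for the full control effect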); settings: Jurkat NFAT-bla M1, carbachol, beta-lactamase ratio, 5 h; at 7.69 µM (top of the series) unless noted
In short: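 Jurkat cells carrying an NFAT-driven β-lactamase reporter and co-transfected muscarinic M1 receptor were treated with compound plus carbachol (1 uM final, an EC50 level) for 5 h at 37 °C. CCF4 loading followed for 1 h at RT; 460/530 nm ratio gave %activity.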

[4] = Stat Signaling Pathway (AID 446; active = well fitted curve in either direction with a large enough effect, not every such curve was filed as active;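 also: ME-180 cervical cancer cells given 40 pM IL-6 alongside compound; SIE-controlled beta-lactamase reporter measured as 460/530 nm FRET emission ratio; % is scaled to controls: 0 for no effect and ±100 for the full control effect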); settings: ME-180 (cervical carcinoma) SIE beta-lactamase reporter, IL-6 stimulated, 5 h; at 7.69 µM (top of the series) unless noted
In short: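 IL-6/STAT signaling read in ME-180 cells via an SIE beta-lactamase reporter. Stimulus was 40 pM IL-6 (its AC50) for 5 hrs, so both activation and inhibition register.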

[5] = molecular target: Glucocorticoid receptor (Homo sapiens) (UniProt P04150); assay: GR-GFP Redistribution (AID 450;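 active = compounds whose dose series gives a full or clear partial fitted curve of increased nuclear translocation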; also: potency is read from the fitted curve at half-maximal effect); settings: U2OS GR-GFP nuclear translocation, laser cytometry, 2 h
Chain of Glucocorticoid receptor (Homo sapiens) (P04150 whole entry, looked up, the tested form may be a part): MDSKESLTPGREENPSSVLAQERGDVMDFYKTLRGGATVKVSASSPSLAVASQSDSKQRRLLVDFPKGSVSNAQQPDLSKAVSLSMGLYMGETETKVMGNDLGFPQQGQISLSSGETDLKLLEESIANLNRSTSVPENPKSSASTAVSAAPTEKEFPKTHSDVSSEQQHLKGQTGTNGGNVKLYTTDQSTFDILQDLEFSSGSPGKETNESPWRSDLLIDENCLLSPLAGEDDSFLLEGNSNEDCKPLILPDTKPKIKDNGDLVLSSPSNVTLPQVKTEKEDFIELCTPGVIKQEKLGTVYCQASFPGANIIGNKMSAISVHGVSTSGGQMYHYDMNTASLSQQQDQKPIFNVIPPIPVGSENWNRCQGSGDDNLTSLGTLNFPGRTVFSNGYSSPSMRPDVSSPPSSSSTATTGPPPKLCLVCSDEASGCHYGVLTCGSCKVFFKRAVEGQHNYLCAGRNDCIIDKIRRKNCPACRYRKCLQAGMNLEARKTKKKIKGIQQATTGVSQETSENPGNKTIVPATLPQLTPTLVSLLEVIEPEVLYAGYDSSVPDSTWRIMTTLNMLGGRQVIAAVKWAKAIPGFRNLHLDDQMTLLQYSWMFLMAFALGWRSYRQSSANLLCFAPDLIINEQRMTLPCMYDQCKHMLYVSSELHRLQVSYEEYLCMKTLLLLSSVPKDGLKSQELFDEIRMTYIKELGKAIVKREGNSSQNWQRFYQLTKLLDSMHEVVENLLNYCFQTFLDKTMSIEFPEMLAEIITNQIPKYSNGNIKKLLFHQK

[6] = molecular target: Glucocorticoid receptor (Homo sapiens) (UniProt P04150); assay: GR-EFC Redistribution (AID 451; calls by dose curve; also: potency is read from the fitted curve at half-maximal effect); settings: CHO-K1 GR-EFC translocation, beta-gal luminescence, 2 h
In short: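 CHO-K1 cells stably expressing nuclear-localized β-gal enzyme acceptor and GR fused C-terminally to the enzyme donor fragment; ligand-driven nuclear translocation restores β-gal by complementation. Compounds titrated up to 46 uM final, 2 h at 37 °C; luminescence read.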

[7] = molecular target: Mitogen-activated protein kinase 10 (Mus musculus) (UniProt Q61831); assay: JNK3 AlphaScreen Assay (AID 530; active = well fitted curve in either direction with a large enough effect, not every such curve was filed as active;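 also: kinase came from lysate of stimulated human HepG2 cells; signal reports phosphorylation of biotinylated GST-cJun 1-79 at Ser73 with 10 µM ATP; % is scaled to controls: 0 for no effect and ±100 for the full control effect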)
In short: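 JNK3 came from HepG2 lysates pre-activated with IL-1beta and TNF-alpha and phosphorylated biotinylated GST-cJun (1-79) at 10 uM ATP, pH 7.6, room temperature. Compounds were titrated. AlphaScreen signal used anti-phospho-cJun (Ser73) antibody.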

[8] = molecular target: 3',5'-cyclic-AMP phosphodiesterase 4B (Homo sapiens) (UniProt Q07343); assay: qHTS Assay for Inhibitors of PDE-IV (AID 607; active = well fitted activation curve with a large enough effect in the main read-out, with a control signal flat, not every such curve was filed as active; also: % of control where 0% means no effect)
Chain of 3',5'-cyclic-AMP phosphodiesterase 4B (Homo sapiens) (Q07343 whole entry, looked up): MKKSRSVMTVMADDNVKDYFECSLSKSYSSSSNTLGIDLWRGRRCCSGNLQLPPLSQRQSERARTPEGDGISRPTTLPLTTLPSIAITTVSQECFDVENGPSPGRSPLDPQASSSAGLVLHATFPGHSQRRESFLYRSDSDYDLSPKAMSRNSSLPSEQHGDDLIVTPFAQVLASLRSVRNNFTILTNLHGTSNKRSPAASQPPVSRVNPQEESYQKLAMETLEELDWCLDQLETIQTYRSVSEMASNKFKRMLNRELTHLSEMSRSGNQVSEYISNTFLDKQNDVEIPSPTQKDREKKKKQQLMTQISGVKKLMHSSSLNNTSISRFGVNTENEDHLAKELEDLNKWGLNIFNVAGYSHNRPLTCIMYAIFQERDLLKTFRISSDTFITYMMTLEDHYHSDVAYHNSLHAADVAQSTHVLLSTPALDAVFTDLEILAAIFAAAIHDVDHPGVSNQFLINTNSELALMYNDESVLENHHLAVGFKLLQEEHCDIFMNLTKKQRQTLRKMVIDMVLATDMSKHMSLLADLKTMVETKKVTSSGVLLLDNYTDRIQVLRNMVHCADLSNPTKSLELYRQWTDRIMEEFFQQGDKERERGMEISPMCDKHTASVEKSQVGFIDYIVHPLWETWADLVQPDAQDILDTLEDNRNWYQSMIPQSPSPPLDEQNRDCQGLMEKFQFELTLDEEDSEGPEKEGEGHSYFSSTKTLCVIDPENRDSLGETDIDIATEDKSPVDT
In short: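 Live HEK293 cells with a modified cyclic nucleotide-gated (CNG) channel report intracellular cAMP via membrane-potential dye fluorescence (ex 535/em 590 nm). Endogenous PDE-IV was targeted. Compounds were tested at up to 22.9 uM final; RO 20-1724 100 uM served as control.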

[9] = molecular target: Cytochrome P450 3A4 (Homo sapiens) (UniProt P08684); assay: qHTS Assay for Inhibitors and Substrates of Cytochrome P450 3A4 (AID 884); also: potency is read from the fitted curve at half-maximal effect; nearly all actives have a fitted effect of over 50% in size
Chain of Cytochrome P450 3A4 (Homo sapiens) (P08684 whole entry, looked up): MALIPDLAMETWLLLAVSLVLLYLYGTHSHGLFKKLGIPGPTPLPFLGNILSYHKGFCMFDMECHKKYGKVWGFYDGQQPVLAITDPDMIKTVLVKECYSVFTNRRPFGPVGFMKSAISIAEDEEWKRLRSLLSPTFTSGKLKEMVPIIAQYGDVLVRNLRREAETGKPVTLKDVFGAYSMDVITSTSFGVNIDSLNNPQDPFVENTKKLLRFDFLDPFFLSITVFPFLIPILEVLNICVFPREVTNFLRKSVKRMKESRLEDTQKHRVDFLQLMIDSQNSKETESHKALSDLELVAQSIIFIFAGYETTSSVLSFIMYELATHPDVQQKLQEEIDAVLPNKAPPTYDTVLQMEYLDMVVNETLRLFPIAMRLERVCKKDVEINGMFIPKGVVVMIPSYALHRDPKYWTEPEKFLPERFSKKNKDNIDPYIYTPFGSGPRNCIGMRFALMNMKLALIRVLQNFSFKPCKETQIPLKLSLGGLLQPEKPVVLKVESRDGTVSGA
In short: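 20 nM human CYP3A4 with 25 uM Luciferin-PPXE (at KM) in 200 mM KPO4, preincubated 10 min with compound; NADPH regeneration started a 60 min RT reaction. Luciferin detected by luminescence, normalized to 57 uM ketoconazole as full inhibition.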

[10] = molecular target: Cytochrome P450 3A4 (Homo sapiens) (UniProt P08684); assay: qHTS Assay for Activators of Cytochrome P450 3A4 (AID 885); also: nearly all actives have a fitted effect of over 65% in size
In short: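 Quantitative HTS format: compounds preincubated with 20nM human CYP3A4 and Luciferin-PPXE substrate at KM, reaction started by NADPH regeneration, stopped after 60 min, luciferase luminescence read 20 min later.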

[11] = qHTS Assay for Lipid Storage Modulators (AID 1519; calls by dose curve); settings: Drosophila S3 cells, BODIPY lipid droplet/cell ratio, laser cytometry, cells loaded with oleic acid; for activity change, negative = inhibition: at 57.5 µM (top of the series)
In short: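 Cells seeded at 5,000 per well were treated with compounds over a concentration series and loaded with oleic acid (400 uM, as added). Lipid droplet fluorescence (488 nm excitation, 500-530 nm channel) was read by laser-scanning cytometry and normalized to 20 uM Triacsin C.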

[12] = molecular target: Dual specificity protein kinase CLK4 (Homo sapiens) (UniProt Q9HAZ1); assay: qHTS Assay for Inhibitors of CDC-like Kinase 4 (Kinase-Glo Assay) (AID 1770); also: nearly all actives have a fitted effect of over 65% in size; also: potency is read from the fitted curve at half-maximal effect
Chain of Dual specificity protein kinase CLK4 (Homo sapiens) (Q9HAZ1 whole entry, looked up): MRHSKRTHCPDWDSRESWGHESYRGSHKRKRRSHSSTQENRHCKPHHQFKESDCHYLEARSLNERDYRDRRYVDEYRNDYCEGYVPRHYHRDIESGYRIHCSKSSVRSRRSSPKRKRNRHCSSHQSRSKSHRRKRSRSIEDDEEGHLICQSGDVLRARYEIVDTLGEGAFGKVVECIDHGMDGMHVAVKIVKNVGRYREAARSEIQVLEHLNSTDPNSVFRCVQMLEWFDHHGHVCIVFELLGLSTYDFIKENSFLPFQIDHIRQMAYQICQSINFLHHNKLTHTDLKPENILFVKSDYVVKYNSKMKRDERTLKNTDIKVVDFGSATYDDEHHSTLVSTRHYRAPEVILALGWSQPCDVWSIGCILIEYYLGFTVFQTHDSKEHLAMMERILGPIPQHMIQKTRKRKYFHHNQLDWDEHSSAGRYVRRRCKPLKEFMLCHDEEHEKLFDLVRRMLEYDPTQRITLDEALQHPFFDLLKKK
In short: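 Inhibition was judged from remaining ATP, measured by Ultra-Glo luciferase bioluminescence after Clk4 (25 nM) had acted on RS peptide at 1 uM ATP for 4.5 hours, room temperature.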

[13] = molecular target: Dual specificity protein kinase CLK4 (Homo sapiens) (UniProt Q9HAZ1); assay: qHTS Assay for Inhibitors of CDC-like Kinase 4 (ADP-FP Assay) (AID 1795);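 also: recombinant human CLK4 phosphorylating RS repeat peptide at 1 µM ATP; % is scaled to controls: 0 for no effect and ±100 for the full control effect; nearly all actives have a fitted effect of over 60% in size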
In short: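 Inhibition of ADP formation by 6.25 nM Clk4 is measured using 1 uM ATP and 100 uM RS repeat peptide over one hour. Produced ADP displaces a fluorescent tracer from antibody, lowering polarization.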

[14] = molecular target: Ubiquitin carboxyl-terminal hydrolase 1 (Homo sapiens) (UniProt O94782); assay: Inhibitors of USP1/UAF1: Pilot qHTS (AID 504865);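 also: rhodamine fluorescence freed from ubiquitin-rhodamine substrate followed over time; top concentration of the series differs between compounds; % is scaled to controls: 0 for no effect and ±100 for the full control effect; nearly all actives have a fitted effect of over 35% in size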
Chain of Ubiquitin carboxyl-terminal hydrolase 1 (Homo sapiens) (O94782 whole entry, looked up): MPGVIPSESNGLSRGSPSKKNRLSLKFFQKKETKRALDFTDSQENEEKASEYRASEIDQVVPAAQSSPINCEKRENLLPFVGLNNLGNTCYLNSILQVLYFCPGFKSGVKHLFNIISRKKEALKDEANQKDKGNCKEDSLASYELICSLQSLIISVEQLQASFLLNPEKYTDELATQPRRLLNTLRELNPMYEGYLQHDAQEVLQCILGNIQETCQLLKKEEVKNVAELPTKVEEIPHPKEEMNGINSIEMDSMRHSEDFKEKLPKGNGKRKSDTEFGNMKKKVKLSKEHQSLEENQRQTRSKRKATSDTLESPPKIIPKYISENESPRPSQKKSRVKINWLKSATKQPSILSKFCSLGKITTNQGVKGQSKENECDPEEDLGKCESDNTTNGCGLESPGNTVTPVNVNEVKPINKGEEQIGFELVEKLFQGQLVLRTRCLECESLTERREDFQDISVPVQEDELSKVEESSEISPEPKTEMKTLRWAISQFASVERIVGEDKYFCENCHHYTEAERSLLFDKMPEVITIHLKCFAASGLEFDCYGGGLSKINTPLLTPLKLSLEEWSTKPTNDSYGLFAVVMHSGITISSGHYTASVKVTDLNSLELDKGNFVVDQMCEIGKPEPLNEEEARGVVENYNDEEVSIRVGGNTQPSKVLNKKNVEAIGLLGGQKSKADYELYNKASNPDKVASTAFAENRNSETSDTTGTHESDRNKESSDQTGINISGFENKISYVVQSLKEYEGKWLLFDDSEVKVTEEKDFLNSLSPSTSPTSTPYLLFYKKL
In short: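 Kinetic fluorescence assay: 1nM USP1/UAF1, 15 min compound preincubation, then 150nM Ub-Rho; 480/540 nm.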

[15] = Primary qHTS for small molecule stabilizers of the endoplasmic reticulum resident proteome: Secreted ER Calcium Modulated Protein (SERCaMP) assay (AID 1508630); also: % is scaled to controls: 0 for no effect and ±100 for the full control effect
In short: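 GLuc-SERCaMP-expressing SH-SY5Y cells, pretreated 16 h with compound, are challenged with thapsigargin to empty ER calcium stores; after 4 h, coelenterazine is added directly to the medium and luminescence is imaged.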

[16] = molecular target: Lysosomal acid glucosylceramidase (Homo sapiens) (UniProt P04062); assay: Glucocerebrosidase-p2 (AID 348; in the data active = potency below about 10 µM; also: potency is read from the fitted curve at half-maximal effect); settings: purified GBA, blue fluorogenic substrate, 40 min
Chain of Lysosomal acid glucosylceramidase (Homo sapiens) (P04062 whole entry, looked up): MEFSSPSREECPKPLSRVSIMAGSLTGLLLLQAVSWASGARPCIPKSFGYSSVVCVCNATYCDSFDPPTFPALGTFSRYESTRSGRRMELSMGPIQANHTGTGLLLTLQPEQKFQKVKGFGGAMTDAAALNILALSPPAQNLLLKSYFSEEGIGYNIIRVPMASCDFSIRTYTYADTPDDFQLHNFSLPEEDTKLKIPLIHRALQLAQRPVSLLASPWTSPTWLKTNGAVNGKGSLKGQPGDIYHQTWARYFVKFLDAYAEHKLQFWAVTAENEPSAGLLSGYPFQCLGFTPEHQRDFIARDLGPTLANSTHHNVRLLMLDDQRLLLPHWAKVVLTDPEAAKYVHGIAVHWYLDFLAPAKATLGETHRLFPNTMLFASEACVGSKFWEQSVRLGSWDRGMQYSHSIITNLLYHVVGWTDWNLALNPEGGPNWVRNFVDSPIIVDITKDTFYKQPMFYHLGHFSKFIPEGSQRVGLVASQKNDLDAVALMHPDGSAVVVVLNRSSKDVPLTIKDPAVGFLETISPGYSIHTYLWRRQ
In short: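 Compounds titrated from 0.6 nM upwards against 0.2 nM enzyme in pH 5.9 citric acid/KH2PO4, taurocholate, tween-20; blue fluorogenic substrate 80 uM, 40 min room temperature, stopped and read Ex 365/Em 440 for AC50.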

[17] = molecular target: Cytochrome P450 2C9 (Homo sapiens) (UniProt P11712); assay: qHTS Assay for Inhibitors and Substrates of Cytochrome P450 2C9 (AID 883); also: potency is read from the fitted curve at half-maximal effect; nearly all actives have a fitted effect of over 60% in size
In short: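 Human CYP2C9 (10nM) hydroxylated Luciferin-H (100uM, at its KM) to luciferin in 25mM KPO4. Compound was preincubated 10 min at 37C, then NADPH regeneration started a 60 min reaction at 37C. Luminescence was read after detection reagent, normalized to 57uM sulphaphenazole.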

[18] = molecular target: Cytochrome P450 2C19 (Homo sapiens) (UniProt P33261); assay: qHTS Assay for Inhibitors and Substrates of Cytochrome P450 2C19 (AID 899); also: potency is read from the fitted curve at half-maximal effect; nearly all actives have a fitted effect of over 60% in size
Chain of Cytochrome P450 2C19 (Homo sapiens) (P33261 whole entry, looked up): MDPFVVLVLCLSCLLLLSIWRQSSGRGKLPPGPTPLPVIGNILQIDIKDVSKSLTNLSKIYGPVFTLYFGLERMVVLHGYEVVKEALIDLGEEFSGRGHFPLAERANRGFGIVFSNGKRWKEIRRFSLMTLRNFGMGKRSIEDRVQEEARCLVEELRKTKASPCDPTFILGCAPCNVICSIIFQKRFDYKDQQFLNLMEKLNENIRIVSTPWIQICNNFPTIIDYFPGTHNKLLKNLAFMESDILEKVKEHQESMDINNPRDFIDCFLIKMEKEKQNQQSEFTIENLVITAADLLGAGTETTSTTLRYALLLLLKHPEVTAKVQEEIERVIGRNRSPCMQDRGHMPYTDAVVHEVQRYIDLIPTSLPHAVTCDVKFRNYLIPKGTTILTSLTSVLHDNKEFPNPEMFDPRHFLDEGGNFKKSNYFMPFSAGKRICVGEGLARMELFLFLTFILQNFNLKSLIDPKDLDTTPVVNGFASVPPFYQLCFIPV
In short: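 Human CYP2C19 (5nM) with Luciferin-H EGE at 10uM (its KM) in 50mM KPO4 was preincubated with compound for 10 min at 37C. NADPH regeneration started a 60 min 37C reaction. Luciferin was read by luminescence, normalized to 57uM ketoconazole.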

[19] = molecular target: Dual specificity protein kinase CLK4 (Homo sapiens) (UniProt Q9HAZ1); assay: qHTS Assay for Inhibitors of CDC-like Kinase 4 (ADP-Glo Assay) (AID 1771); also: % is scaled to controls: 0 for no effect and ±100 for the full control effect; nearly all actives have a fitted effect of over 70% in size
In short: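 Clk4 (25 nM) was incubated 1 hr at room temperature with 100 uM RS repeat peptide and 1 uM ATP in buffer with 2 mM MgCl2, 0.5 mM EGTA, 2.5 mM DTT. ADP formed was quantified by ADP-Glo luminescence.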

[20] = measured here: cell count channel max response
[21] = measured here: lipid channel max response

CC(=O)NCCNc1ncncc1-c1ccc(N(C)C)cc1
25.7%: max response [11, 20]
active: Potency [2] 6.31 µM | Potency [9] 2 µM
8.09%: max response [11, 21]
inactive: activity change, negative = inhibition [1] -11.6% | activity change, negative = inhibition [3] 9.49% | activity, negative = inhibition [4] 9.91% | Potency [5] > 46 µM | Potency [6] > 46 µM | outcome [7] | Potency [8] | Potency [10] | activity change, negative = inhibition [11] -9.91% | Potency [12] | Potency [13] | Potency [14] | Potency [15]

COc1ccc(CNc2ncnc3ccc(-c4cccc(NS(C)(=O)=O)c4)cc23)c(OC)c1
-8.13%: max response [11, 20]
active: Potency [2] 7.94 µM | Potency [17] 0.501 µM | Potency [9] 2 µM | Potency [18] 2.51 µM | Potency [12] 11.2 µM
inactive: Potency [16] > 11.4 µM | activity, negative = inhibition [4] -11.9% | Potency [5] > 46 µM | Potency [6] > 46 µM | outcome [7] | Potency [10] | activity change, negative = inhibition [11] -4.77% | Potency [14] | Potency [15]
-11.3%: max response [11, 21]

CN1CCN(c2ncc3ncc(=O)n(C[C@H]4CCCO4)c3n2)CC1
13.9%: max response [11, 21]
inactive: Potency [16] > 11.4 µM | activity change, negative = inhibition [1] -9.63% | activity, negative = inhibition [4] -20.2% | Potency [6] > 46 µM | outcome [7] | Potency [8] | activity change, negative = inhibition [11] 6.86% | Potency [19] | Potency [13] | Potency [14] | Potency [15]
active: Potency [2] 10 µM
7.9%: max response [11, 20]
